Test results from PubChem BioAssay (NCATS).
Records with an inconclusive call do not appear. Entries that show only a call come without a potency. Values without a mark were called inactive. Calls of active or inactive are those of the source. The call rests on the fitted dose curve; in most records, active means well fitted inhibition curve with a large enough effect; inconclusive means small, poorly fitted or top-dose-only effect; inactive means flat fitted curve, though single readings scatter.

What was measured:
[1] = qHTS profiling for inhibitors of Plasmodium falciparum proliferation (AID 504749); further: nearly all actives have a fitted effect of over 60% in size; conditions: P. falciparum in erythrocytes, SYBR Green DNA, 72 h
Method in brief: (§1)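 Infected RBCs, 0.3% parasitemia/2.5% Hct final; cpd 72 h, 37 C, 5% CO2; lysis buffer with saponin/triton/SYBR Green I, o/n RT dark; FI 485/535; norm. to artemisinin (0.29 uM) and DMSO.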

[2] = system: 3D7; assay: as above; conditions: P. falciparum in erythrocytes, SYBR Green DNA, 72 h; series mostly up to 28.7 µM
Method in brief: as §1

[3] = system: 7G8; assay: as above; conditions: P. falciparum in erythrocytes, SYBR Green DNA, 72 h; series mostly up to 28.7 µM
Method in brief: as §1

[4] = system: AA1029; assay: as above; conditions: P. falciparum in erythrocytes, SYBR Green DNA, 72 h; series mostly up to 28.7 µM
Method in brief: as §1

[5] = system: AS120; assay: as above; conditions: P. falciparum in erythrocytes, SYBR Green DNA, 72 h; series mostly up to 28.7 µM
Method in brief: as §1

[6] = system: ATS189; assay: as above; conditions: P. falciparum in erythrocytes, SYBR Green DNA, 72 h; series mostly up to 28.7 µM
Method in brief: as §1

[7] = system: ATS95; assay: as above; conditions: P. falciparum in erythrocytes, SYBR Green DNA, 72 h; series mostly up to 28.7 µM
Method in brief: as §1

[8] = at 28.7 µM (top of the series), parasite line A
[9] = at 28.7 µM (top of the series), parasite line B
[10] = at 12.8 µM (top of the series), parasite line A
[11] = at 12.8 µM (top of the series), parasite line B
Potency means the concentration at half of the fitted maximal effect.

For `O=C(O)CCC(=O)O`, the activity, negative = inhibition [1, 8] was 10.3%, the activity, negative = inhibition [1, 9] was 13.7% and the Potency [2] was “inactive”. For the same molecule, the Potency [3] was “inactive”, the Potency [4] was “inactive” and the Potency [5] was “inactive”. The Potency [6] was “inactive” and the Potency [7] was “inactive”.

With `O=C(O)COC(=O)Cc1ccccc1Nc1c(Cl)cccc1Cl` the activity, negative = inhibition [1, 10] was -3.73%, the activity, negative = inhibition [1, 11] was 2.28% and the Potency [2] was “inactive”. For the same molecule, the Potency [3] was “inactive”, the Potency [4] was “inactive” and the Potency [5] was “inactive”. The Potency [6] was “inactive” and the Potency [7] was “inactive”.

For `CC(=O)Oc1cccc(C)c1`, the activity, negative = inhibition [1, 8] was 4.88%, the activity, negative = inhibition [1, 9] was -6.23% and the Potency [2] was “inactive”. For the same molecule, the Potency [3] was “inactive”, the Potency [4] was “inactive” and the Potency [5] was “inactive”. For the same molecule, the Potency [6] was “inactive” and the Potency [7] was “inactive”.

In the case of `Cc1cccc(C(=O)O)c1O`, the activity, negative = inhibition [1, 8] is reported as 14.5%, the activity, negative = inhibition [1, 9] is reported as 2.46% and the Potency [2] is reported as “inactive”. For the same molecule, the Potency [3] was “inactive”, the Potency [4] was “inactive” and the Potency [5] was “inactive”. The Potency [6] was “inactive” and the Potency [7] was “inactive”.

In the case of `COC(=O)c1ccccc1C(=O)c1ccc(OCCN2CCCCC2)cc1`, the activity, negative = inhibition [1, 8] is reported as 9.58%, the activity, negative = inhibition [1, 9] is reported as 5.94% and the Potency [2] is reported as “inactive”. The Potency [3] was “inactive”, the Potency [4] was “inactive” and the Potency [5] was “inactive”. For the same molecule, the Potency [6] was “inactive” and the Potency [7] was “inactive”.

In the case of `CCCCCCCCCCOc1cc2c(=O)c(C(=O)OCC)c[nH]c2cc1OCC`, the Potency ([1]; parasite line A) is reported as 0.9 nM (active), the Potency ([1]; parasite line B) is reported as 2.2 nM (active) and the Potency [2] is reported as 2.2 nM (active). For the same molecule, the Potency [3] was 2.8 nM (active), the Potency [4] was 2.5 nM (active) and the Potency [5] was 2 nM (active). The Potency [6] was 1.3 nM (active) and the Potency [7] was 2.8 nM (active).

In the case of `CC[N+](C)(CC)CCOC(=O)C1c2ccccc2Oc2ccccc21`, the activity, negative = inhibition [1, 8] is reported as -12.5%, the activity, negative = inhibition [1, 9] is reported as -20.9% and the Potency [2] is reported as “inactive”. For the same molecule, the Potency [3] was “inactive”, the Potency [4] was “inactive” and the Potency [5] was “inactive”. The Potency [6] was “inactive” and the Potency [7] was “inactive”.

With `Cc1ccc(S(=O)(=O)NC(=O)NC2CCCCCCC2)cc1` the activity, negative = inhibition [1, 8] was 11.2%, the activity, negative = inhibition [1, 9] was 10.7% and the Potency [2] was “inactive”. The Potency [3] was “inactive”, the Potency [4] was “inactive” and the Potency [5] was “inactive”. The Potency [6] was “inactive” and the Potency [7] was “inactive”.

With `COc1ccc(Cc2cnc(N)nc2N)cc1OC` the Potency ([1]; parasite line A) was 3550 nM (active), the Potency ([1]; parasite line B) was 8910 nM (active) and the Potency [2] was 7080 nM (active). For the same molecule, the Potency [3] was “inactive”, the Potency [4] was “inactive” and the Potency [5] was “inactive”. The Potency [6] was “inactive” and the Potency [7] was “inactive”.

In the case of `O=C(CCBr)N1CCN(C(=O)CCBr)CC1`, the activity, negative = inhibition [1, 8] is reported as 10%, the activity, negative = inhibition [1, 9] is reported as -0.0848% and the Potency [2] is reported as “inactive”. The Potency [3] was “inactive”, the Potency [4] was “inactive” and the Potency [5] was “inactive”. The Potency [6] was “inactive” and the Potency [7] was “inactive”.

With `COc1ccc2cc(CCC(C)=O)ccc2c1` the activity, negative = inhibition [1, 10] was 8.55%, the activity, negative = inhibition [1, 11] was 1.23% and the Potency [2] was “inactive”. The Potency [3] was “inactive”, the Potency [4] was “inactive” and the Potency [6] was “inactive”. For the same molecule, the Potency [7] was “inactive”.

For `OCC(O)CS` (centres undefined), the activity, negative = inhibition [1, 8] was 2.38%, the Potency [2] was “inactive” and the Potency [3] was “inactive”. The Potency [4] was “inactive”, the Potency [5] was “inactive” and the Potency [6] was “inactive”. For the same molecule, the Potency [7] was “inactive”.

For `CC(=O)N[C@@H](Cc1ccc(O)cc1)C(=O)O`, the activity, negative = inhibition [1, 8] was 9.07%, the activity, negative = inhibition [1, 9] was 9.16% and the Potency [2] was “inactive”. For the same molecule, the Potency [4] was “inactive”, the Potency [5] was “inactive” and the Potency [6] was “inactive”. For the same molecule, the Potency [7] was “inactive”.

In the case of `O=C(O)CCCCC1CCSS1` (centres undefined), the activity, negative = inhibition [1, 8] is reported as 5.2%, the activity, negative = inhibition [1, 9] is reported as 12.3% and the Potency [2] is reported as “inactive”. For the same molecule, the Potency [4] was “inactive”, the Potency [5] was “inactive” and the Potency [6] was “inactive”. The Potency [7] was “inactive”.

For `Cc1c(NC(C)C)c(=O)n(-c2ccccc2)n1C`, the activity, negative = inhibition [1, 8] was 8.37%, the activity, negative = inhibition [1, 9] was 23.5% and the Potency [2] was “inactive”. For the same molecule, the Potency [3] was “inactive”, the Potency [4] was “inactive” and the Potency [5] was “inactive”. The Potency [6] was “inactive” and the Potency [7] was “inactive”.

For `COc1nccnc1NS(=O)(=O)c1ccc(N)cc1`, the activity, negative = inhibition [1, 8] was 0.889%, the activity, negative = inhibition [1, 9] was -0.327% and the Potency [3] was “inactive”. The Potency [4] was “inactive”, the Potency [5] was “inactive” and the Potency [6] was “inactive”. The Potency [7] was “inactive”.

With `NC(=O)c1ccc([N+](=O)[O-])cc1Cl` the activity, negative = inhibition [1, 8] was -8.53%, the activity, negative = inhibition [1, 9] was 6.47% and the Potency [2] was “inactive”. The Potency [3] was 8910 nM (active), the Potency [4] was “inactive” and the Potency [5] was “inactive”. For the same molecule, the Potency [7] was “inactive”.

In the case of `CC(C)=CCC/C(C)=C/CO`, the activity, negative = inhibition [1, 8] is reported as -3.97%, the Potency [2] is reported as “inactive” and the Potency [3] is reported as “inactive”. The Potency [4] was “inactive”, the Potency [5] was “inactive” and the Potency [6] was “inactive”. The Potency [7] was “inactive”.

For `CCCCCCCCCCC(CO)CCCCCCCC` (centres undefined), the activity, negative = inhibition [1, 8] was -1.63%, the activity, negative = inhibition [1, 9] was 6.03% and the Potency [2] was “inactive”. For the same molecule, the Potency [4] was “inactive”, the Potency [5] was “inactive” and the Potency [6] was “inactive”. For the same molecule, the Potency [7] was “inactive”.

In the case of `CCN1CC(CCN2CCOCC2)C(c2ccccc2)(c2ccccc2)C1=O` (centres undefined), the activity, negative = inhibition [1, 8] is reported as 10.7%, the activity, negative = inhibition [1, 9] is reported as -5.11% and the Potency [2] is reported as “inactive”. The Potency [5] was “inactive” and the Potency [7] was “inactive”.
